Source: PubChem BioAssay (NCI)
Compounds without any hit were thinned out: in the full panel of roughly 79,000, 15% have a hit. The source made the active and inactive calls. Rule as the data show it: active = growth inhibition above about 70%; inactive = the rest. Where a SMILES comes first, the peptide text is derived from it. [ ]: non-standard residue; d: D form. The star is where a group is joined. ξ: configuration not given here. ξAsp(βξ-Me) = CC(C(=O)O)C(N)C(=O)O; X11 = CC(N*)C1NC(=O)C2CCCCN2C1=O; ξAbu(3ξ-NH2) = CC(N)C(N)C(=O)O; X10 = CCC(C)CCC/C=C/CC(=O)*

Assays:
[1] = NCI Yeast Anticancer Drug Screen. Data for the rad50 strain (AID 155);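 also: 0% = growth of vehicle-only cultures of the same strain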; details: S. cerevisiae rad50 strain growth inhibition; at 50.0 µM; active compounds read high
In short: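 Relative growth inhibition (compound vs vehicle) was measured in yeast with a defined repair-gene alteration.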

[2] = NCI Yeast Anticancer Drug Screen. Data for the mec2-1 strain (AID 157); details: S. cerevisiae mec2-1 strain, at 50.0 µM, active compounds read high
In short: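 Cells of the genetically defined mec2-1 yeast strain are incubated with test compound. Inhibition of growth is calculated against vehicle-treated controls.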

[3] = NCI Yeast Anticancer Drug Screen. Data for the sgs1 mgt1 strain (AID 161);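 also: 0% = growth of cultures given vehicle only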; details: S. cerevisiae sgs1 mgt1 strain, at 50.0 µM, active compounds read high
In short: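 Inhibition of yeast growth, normalised to vehicle-treated controls, is reported for a strain bearing genetic alterations in DNA damage repair.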

[4] = NCI Yeast Anticancer Drug Screen. Data for the cln2 rad14 strain (AID 165);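 also: 0% = growth equal to vehicle treated cultures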; details: S. cerevisiae cln2 rad14 strain, at 50.0 µM, active compounds read high
In short: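 The screen exposed genetically defined yeast (cln2 rad14) to test compounds and scored growth inhibition relative to vehicle-treated controls.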

[5] = NCI Yeast Anticancer Drug Screen. Data for the bub3 strain (AID 167); details: S. cerevisiae bub3 mutant strain, at 50.0 µM, active compounds read high
In short: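 Screening used yeast with an engineered genetic alteration affecting cell cycle control. Compound-exposed cultures were compared with vehicle cultures, and reduced growth was taken as inhibition.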

[6] = NCI Yeast Anticancer Drug Screen. Data for the mlh1 rad18 strain (AID 175); details: S. cerevisiae mlh1 rad18 strain growth inhibition; at 50.0 µM; active compounds read high
In short: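 Compound-treated yeast growth, normalised to vehicle controls. Strain bears defined DNA repair mutations.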

Measured: growth inhibition

O=C(O)c1cc(Cc2ccc(I)c(C(=O)O)c2)ccc1I
inactive: [1] 20.9% | [2] 2.5% | [3] 32.9% | [4] 29% | [5] -5.75% | [6] 40.5%

CCOC(=O)c1c(SC(=O)c2ccc(C(C)(C)C)cc2)n(-c2ccccc2)c(=S)n(-c2ccccc2)c1=O
inactive: [1] 31.1% | [2] 0.55% | [3] 26.8% | [4] 6.45% | [5] 40% | [6] 18.9%

CC(C)(C)[Si](C)(C)OCC1OC(n2cc(I)c(=O)[nH]c2=O)C(O[Si](C)(C)C(C)(C)C)C1O[Si](C)(C)C(C)(C)C (configuration not stated)
inactive: [1] -19.2% | [2] -16% | [3] -18.2% | [4] 14.8% | [5] 11.9% | [6] -33.5%

O=C1CN(/N=C/c2ccc(-c3ccc(F)cc3)o2)C(=O)N1
inactive: [1] 10.4% | [2] -0.15% | [3] -20.9% | [4] -26.6% | [5] 5.05% | [6] -3.45%

CCOC(=O)c1cnc(SC)nc1Nc1ccc(OC)cc1
inactive: [1] 47.4% | [2] 8.55% | [3] 7.35% | [4] 9.6% | [5] 21.2% | [6] 50.1%

CCOC(=O)Nc1n[nH]nc1Cl
inactive: [1] -21.5% | [2] -10.1% | [3] 25.1% | [4] -20.9% | [5] -20.1% | [6] -12.7%

Cc1ccc(SCC(CF)OC(C)n2cnc3c(Cl)nc(N)nc32)cc1 (configuration not stated)
inactive: [1] 14.3% | [2] 1.05% | [3] 30.6% | [4] 39.6% | [5] 41.7% | [6] -36.7%

Cc1ccc(SC(=O)N2C(=S)NC(=NC3CCCCC3)C23CCCCC3)cc1
inactive: [1] -14% | [2] -9.05% | [3] -4.05% | [4] -41.3% | [5] -32.5% | [6] -24.5%

CC1CCC(C(C)C)=C(C2CCCCC2)C1 (configuration not stated)
inactive: [1] -2.15% | [2] 1.65% | [3] -3.65% | [4] -7.05% | [5] -9.8% | [6] 6.65%

O=C(NC(CSC(=O)OCc1ccccc1)C(=O)Oc1ccc([N+](=O)[O-])cc1)OCc1ccccc1 (configuration not stated)
inactive: [1] 16.3% | [2] -7.4% | [3] 3.45% | [4] -23.8% | [5] -0.45% | [6] 2.4%

CC(C)(NC(=O)OCc1ccccc1)C(=O)OC(=O)C(C)(C)NC(=O)OCc1ccccc1
inactive: [1] -15.9% | [2] 21.1% | [3] 5.85% | [4] 13.8% | [5] 2.15% | [6] -19.4%

c1ccc(Cc2ccc3ccccc3c2)cc1
inactive: [1] 35.3% | [2] 14.6% | [3] 11.8% | [4] -26.6% | [5] 12.2% | [6] 50.2%

CC1(C)C2CCC(CCOC(=O)COc3ccc(Cl)cc3)C1C2 (configuration not stated)
inactive: [1] -9.45% | [2] 5.5% | [3] 12.1% | [4] -44.2% | [5] 3.15% | [6] 12.6%

Cc1cc(OCCBr)ccc1[N+](=O)[O-]
inactive: [1] -4.5% | [2] 9.45% | [3] -17.6% | [4] -15.1% | [5] 22.7% | [6] 0.45%

CCC(C)CCC/C=C/CC(=O)NC(CC(=O)O)C(=O)NC(C(=O)NC(CC(=O)O)C(=O)NCC(=O)NC(CC(=O)O)C(=O)NCC(=O)NC(C(=O)NC(C(=O)N1CCCC1C(=O)NC(C)C1NC(=O)C2CCCCN2C1=O)C(C)C)C(C)N)C(C)C(=O)O (stereo not drawn) (X10-D[ξAsp(βξ-Me)]DGDG[ξAbu(3ξ-NH2)]VP-X11; configuration not given here)
inactive: [1] -38.3% | [2] -42.5% | [3] -56.2% | [4] -67.4% | [5] -29.5% | [6] -25.9%

Cc1ccc(NC(=S)N2CCCCC2C)cc1C (configuration not stated)
inactive: [1] 17.9% | [2] 11.7% | [3] 12.7% | [4] 3.1% | [5] 16.6% | [6] -6.15%

CCC(=O)OC(OC(=O)CC)c1ccc2c(c1)OCO2
inactive: [1] -4.6% | [2] 0.7% | [3] 4.45% | [4] -18.9% | [5] 7.75% | [6] -1%

COc1cc2c(NCCCCCCO[N+](=O)[O-])ncnc2c(OC)c1OC
inactive: [1] 26.6% | [2] -5.7% | [3] 40.8% | [4] 43.8% | [5] 39% | [6] 30.6%

O/N=C1\CCCCC1C(NO)c1ccccc1 (configuration not stated)
inactive: [1] 2.4% | [2] -4.25% | [3] -7.9% | [4] -16.4% | [5] -12.2% | [6] 9.35%

OC(c1ccccc1)C1(O)CCCCC1 (configuration not stated)
inactive: [1] -10.8% | [2] -5.25% | [3] -1.7% | [4] -52.5% | [5] -17.1% | [6] 9.75%

Cn1c(=O)c2c(nc(C[N+]3([O-])CCOCC3)n2C)n(C)c1=O
inactive: [1] -4.75% | [2] -34.9% | [3] -27.9% | [4] 8.35% | [5] -11.5% | [6] -27.9%

COc1cc(N2C(=O)CSC2=S)cc(OC)c1OC
inactive: [1] 21.3% | [2] 12.3% | [3] 61.8% | [4] 25.4% | [5] 33.8% | [6] 23.4%

CCCn1c(CC)nc([N+](=O)[O-])c1Sc1ncn[nH]1
inactive: [1] -14.7% | [2] -23.1% | [3] -7.1% | [4] 9.1% | [5] -5.6% | [6] -11.5%

Brc1ccncc1
inactive: [1] -10.7% | [2] -47.5% | [3] -1.55% | [4] 3.35% | [5] -21.9% | [6] -13.6%

C=CCNC(=O)/C(C)=C(\C)c1ccc(F)cc1
inactive: [1] 4.15% | [2] 6% | [3] 3.2% | [4] -17.7% | [5] 2.5% | [6] -4.7%

O=NN(CC1(O)OCC(O)C(O)C1O)C(Cc1c[nH]c2ccccc12)C(=O)O (configuration not stated)
inactive: [1] -8.7% | [2] -22.9% | [3] -27.1% | [4] 2.1% | [5] -0.5% | [6] -4.8%

CC1(C)CCCN1C(=O)Nc1ccc([N+](=O)[O-])cc1[N+](=O)[O-]
inactive: [1] 4.1% | [2] -7.7% | [3] 5.4% | [4] -12.6% | [5] -4.15% | [6] -14.1%

O=C(Nc1nccs1)Nc1ccc(Cl)cc1[N+](=O)[O-]
inactive: [1] 0.1% | [2] 33.6% | [3] 34.6% | [4] -6.95% | [5] 24.8% | [6] 34.4%

Cc1ccc(S(=O)(=O)N/N=C/c2oc(-c3ccncc3)c(-c3ccncc3)c2[N+](=O)[O-])cc1
inactive: [1] -1.15% | [2] 10.8% | [3] 17.4% | [4] 27.8% | [5] -11.5% | [6] 17.1%

Nc1nc(N)c2nc(-c3ccc(O)cc3)c(-c3ccc(O)cc3)nc2n1
inactive: [1] -15.5% | [2] -4% | [3] 0.15% | [4] 50.6% | [5] 7.9% | [6] -13.6%

O=C(O)C(Cc1ccc2c(c1)CCC2)(Cc1ccc2c(c1)CCC2)C(=O)O
inactive: [1] 26.9% | [2] 13.3% | [3] -4% | [4] 33.3% | [5] 22.8% | [6] 12.1%

COc1ccccc1/C=N/Nc1nnc2c3ccccc3c3ncccc3c2n1
inactive: [1] -28.8% | [2] -45.8% | [3] -22.5% | [4] -10.8% | [5] -8.55% | [6] -34%

Cc1cc2nc(N3CCOCC3)n(C3OC(CO)C(O)C3O)c2cc1C (configuration not stated)
inactive: [1] -6.6% | [2] 5.75% | [3] 23.2% | [4] 1.55% | [5] -8.95% | [6] 3.95%

O=C1C2=C(CCC2)C(=O)N1c1ccc(N2C(=O)C3=C(CCC3)C2=O)cc1
inactive: [1] -12.6% | [2] -4.55% | [3] -16.2% | [4] -15.4% | [5] -10.6% | [6] -13.2%

O=c1c2cc(Cl)ccc2on1CN1CCOCC1
inactive: [1] 3.4% | [2] 11.4% | [3] 17% | [4] -3.9% | [5] 5.4% | [6] 5.8%

C[CH2][Ge]([CH2]C)([CH2]C)[O]C(=O)CCC(=O)[O][Ge]([CH2]C)([CH2]C)[CH2]C
inactive: [1] -2.1% | [2] -2.9% | [3] -3.7% | [4] -66.7% | [5] -0.45% | [6] 14.7%

CCOC(=O)c1cnc(SC)nc1Nc1cccc(Cl)c1Cl
active: [2] 99% | [4] 98.1% | [5] 98.8%
inactive: [1] 1.15% | [3] 35.9% | [6] 25.1%
